Laboratory results reported in PubChem BioAssay (NCI).
This is part of a sample that, as a whole, favours compounds with a hit. Of some 79,000 tested, about 15% had one in any assay. Activity calls are given as the source filed them. No stated cut-off is given here; in the data, active means growth inhibition above about 70%; inactive means the rest.

How the values were obtained:
[1] = NCI Yeast Anticancer Drug Screen. Data for the rad52 strain (AID 147);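 further: 0% = growth of vehicle-treated control cultures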; conditions: S. cerevisiae rad52 mutant growth inhibition, hits give high values
How it was run: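 Vehicle-treated cultures served as the reference for growth inhibition of compound-exposed yeast bearing a DNA repair mutation.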

[2] = NCI Yeast Anticancer Drug Screen. Data for the wt1 strain (AID 149);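 further: 0% = growth of vehicle-treated wt1 cultures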; conditions: S. cerevisiae wt1 strain (SPY 50644) growth inhibition, hits give high values
How it was run: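 Measured: growth of wt1 yeast under compound versus vehicle treatment, reported as inhibition.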

[3] = NCI Yeast Anticancer Drug Screen. Data for the rad50EPP+ strain (AID 151);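 further: 0% = growth of vehicle-treated control cultures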; conditions: S. cerevisiae rad50 mutant strain, hits give high values
How it was run: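 In this screen, rad50EPP+ yeast were exposed to compounds. Growth inhibition was scored against vehicle-treated controls.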

[4] = NCI Yeast Anticancer Drug Screen. Data for the mgt1 strain (AID 153); conditions: S. cerevisiae mgt1 mutant growth inhibition, hits give high values
How it was run: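 mgt1 strain exposed; growth vs vehicle control recorded as inhibition.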

[5] = NCI Yeast Anticancer Drug Screen. Data for the rad50 strain (AID 155);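 further: 0% = growth of vehicle-only cultures of the same strain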; conditions: S. cerevisiae rad50 strain growth inhibition, hits give high values
How it was run: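 Growth of the mutant yeast was measured after compound exposure and referenced to vehicle-treated cultures.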

[6] = NCI Yeast Anticancer Drug Screen. Data for the mec2-1 strain (AID 157); conditions: S. cerevisiae mec2-1 strain, hits give high values
How it was run: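 Vehicle-treated cultures served as reference for growth inhibition of compound-exposed mec2-1 yeast.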

[7] = NCI Yeast Anticancer Drug Screen. Data for the rad14 strain (AID 159);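 further: 0% = growth of vehicle-treated control cultures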; conditions: S. cerevisiae rad14 strain growth inhibition, hits give high values
How it was run: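 Here, inhibition of yeast growth was measured after compound exposure, using a strain with a genetic defect in DNA damage repair and vehicle-treated cultures as the reference.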

[8] = NCI Yeast Anticancer Drug Screen. Data for the sgs1 mgt1 strain (AID 161);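 further: 0% = growth of cultures given vehicle only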; conditions: S. cerevisiae sgs1 mgt1 strain, hits give high values
How it was run: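 Inhibition of yeast growth, normalised to vehicle-treated controls, is reported for a strain bearing genetic alterations in DNA damage repair.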

[9] = NCI Yeast Anticancer Drug Screen. Data for the CLN2oe strain (AID 163);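 further: 0% = growth of vehicle-only control cultures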; conditions: S. cerevisiae CLN2oe strain, hits give high values
How it was run: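 Inhibition relative to vehicle-treated yeast is reported. Cells: strain with genetic alteration in cell-cycle control, grown with compound.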

[10] = NCI Yeast Anticancer Drug Screen. Data for the cln2 rad14 strain (AID 165);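 further: 0% = growth equal to vehicle treated cultures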; conditions: S. cerevisiae cln2 rad14 strain, hits give high values
How it was run: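 Each compound was tested on cln2 rad14 yeast. Inhibition of growth was calculated against vehicle-exposed controls.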

[11] = NCI Yeast Anticancer Drug Screen. Data for the bub3 strain (AID 167); conditions: S. cerevisiae bub3 mutant strain, hits give high values
How it was run: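 Whole-cell yeast assay. The mutant strain was incubated with compounds, and growth inhibition was determined by comparison with vehicle-treated cells.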

[12] = NCI Yeast Anticancer Drug Screen. Data for the wt2 strain (AID 169);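 further: 0% = growth of vehicle-treated yeast cultures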; conditions: S. cerevisiae wt2 strain growth inhibition, hits give high values
How it was run: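 Inhibition of yeast growth was determined after compound treatment, normalised to controls receiving only vehicle.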

[13] = NCI Yeast Anticancer Drug Screen. Data for the mlh1 strain (AID 171);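 further: 0% = growth of vehicle-treated control cultures of the same strain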; conditions: S. cerevisiae mlh1 strain growth inhibition, hits give high values
How it was run: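 Vehicle-normalised growth inhibition of a repair- or checkpoint-altered yeast strain following compound treatment.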

[14] = NCI Yeast Anticancer Drug Screen. Data for the sgs1 strain (AID 173);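 further: 0% = growth of vehicle-only control cultures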; conditions: S. cerevisiae sgs1 mutant, hits give high values
How it was run: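 Screen format: yeast with repair or checkpoint alterations, compound exposure, growth read relative to vehicle.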

[15] = NCI Yeast Anticancer Drug Screen. Data for the mlh1 rad18 strain (AID 175); conditions: S. cerevisiae mlh1 rad18 strain growth inhibition, hits give high values
How it was run: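 Vehicle-treated cultures served as the reference for growth inhibition in a yeast strain carrying DNA damage repair alterations exposed to each compound.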

[16] = NCI Yeast Anticancer Drug Screen. Data for the rad18 strain (AID 177); conditions: S. cerevisiae rad18 mutant growth inhibition, hits give high values
How it was run: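 Test articles were incubated with altered yeast defective in DNA damage repair. Results are given as inhibition of growth versus vehicle.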

[17] = at 5.0 µM (retest, dose inferred, filed as 0.5)
[18] = at 50.0 µM (retest, dose inferred, filed as 5.0)

Measured: growth inhibition

CCN(CC)C(C)(C)C(=O)/C=C/c1ccccc1
inactive: [1]; at 1.2 µM -1% | [1]; at 3.7 µM -1% | [1]; at 11.0 µM 0% | [1]; at 33.0 µM -1% | [1]; at 100.0 µM 2% | [2]; at 1.2 µM 0% | [2]; at 3.7 µM 5% | [2]; at 11.0 µM 2% | [2]; at 33.0 µM 2% | [2]; at 100.0 µM 4% | [3]; at 1.2 µM 2% | [3]; at 3.7 µM 6% | [3]; at 11.0 µM 8% | [3]; at 33.0 µM 6% | [3]; at 100.0 µM 5% | [4]; at 1.2 µM -3% | [4]; at 3.7 µM -3% | [4]; at 11.0 µM -3% | [4]; at 33.0 µM -1% | [4]; at 100.0 µM 2% | [5]; at 1.2 µM 0% | [5]; at 3.7 µM 2% | [5]; [17] 19% | [5]; at 11.0 µM 0% | [5]; at 33.0 µM 1% | [5]; at 50.0 µM 17.2% | [5]; at 100.0 µM 3% | [6]; at 1.2 µM 1% | [6]; at 3.7 µM 6% | [6]; [17] -15% | [6]; at 11.0 µM 5% | [6]; at 33.0 µM 9% | [6]; [18] 47% | [6]; at 50.0 µM 13.7% | [6]; at 100.0 µM 4% | [7]; at 1.2 µM -3% | [7]; at 3.7 µM -3% | [7]; at 11.0 µM 1% | [7]; at 33.0 µM 5% | [7]; at 100.0 µM 14% | [8]; [17] 42% | [8]; at 50.0 µM 17.6% | [9]; at 1.2 µM -4% | [9]; at 3.7 µM -12% | [9]; at 11.0 µM -4% | [9]; at 33.0 µM 1% | [9]; at 100.0 µM 2% | [10]; [17] -9% | [10]; [18] 46% | [10]; at 50.0 µM 7.15% | [11]; at 1.2 µM -1% | [11]; at 3.7 µM -3% | [11]; [17] 9% | [11]; at 11.0 µM 0% | [11]; at 33.0 µM -1% | [11]; at 50.0 µM 17.8% | [11]; at 100.0 µM -5% | [12]; at 1.2 µM 0% | [12]; at 3.7 µM -1% | [12]; at 11.0 µM -1% | [12]; at 33.0 µM 3% | [12]; at 100.0 µM 6% | [13]; at 1.2 µM 2% | [13]; at 3.7 µM 2% | [13]; at 11.0 µM 3% | [13]; at 33.0 µM 3% | [13]; at 100.0 µM 5% | [14]; at 1.2 µM 2% | [14]; at 3.7 µM 1% | [14]; at 11.0 µM 4% | [14]; at 33.0 µM 6% | [14]; at 100.0 µM 7% | [15]; [17] 57% | [15]; at 50.0 µM 20.4% | [16]; at 1.2 µM 1% | [16]; at 3.7 µM -1% | [16]; at 11.0 µM -1% | [16]; at 33.0 µM 3% | [16]; at 100.0 µM 6%
active: [5]; [18] 80% | [8]; [18] 92% | [11]; [18] 77% | [15]; [18] 95%

O=C(Nc1ccc(Cl)cc1)OCC#CCCl
inactive: [1]; at 1.2 µM 5% | [1]; at 3.7 µM -1% | [1]; at 11.0 µM 15% | [1]; at 33.0 µM 16% | [1]; at 100.0 µM 27% | [2]; at 1.2 µM -1% | [2]; at 3.7 µM 1% | [2]; at 11.0 µM 12% | [2]; at 33.0 µM 10% | [2]; at 100.0 µM 9% | [5]; at 1.2 µM -4% | [5]; at 3.7 µM -9% | [5]; [17] 8% | [5]; at 11.0 µM -6% | [5]; at 33.0 µM 15% | [5]; [18] 7% | [5]; at 50.0 µM 10.9% | [5]; at 100.0 µM 28% | [6]; at 1.2 µM 3% | [6]; at 3.7 µM 3% | [6]; [17] 6% | [6]; at 11.0 µM 4% | [6]; at 33.0 µM 2% | [6]; [18] 18% | [6]; at 50.0 µM 2.65% | [6]; at 100.0 µM 8% | [7]; at 1.2 µM 3% | [7]; at 3.7 µM 12% | [7]; at 11.0 µM -5% | [7]; at 33.0 µM -4% | [7]; at 100.0 µM 24% | [9]; at 1.2 µM -6% | [9]; at 3.7 µM -3% | [9]; at 11.0 µM -3% | [9]; at 33.0 µM 1% | [9]; at 100.0 µM 2% | [10]; [17] 5% | [10]; [18] 7% | [10]; at 50.0 µM -19.2% | [11]; at 1.2 µM -1% | [11]; at 3.7 µM 3% | [11]; [17] 4% | [11]; at 11.0 µM 4% | [11]; at 33.0 µM 3% | [11]; [18] 23% | [11]; at 50.0 µM 18.1% | [11]; at 100.0 µM 1% | [15]; [17] 9% | [15]; [18] 46% | [15]; at 50.0 µM 6.8% | [16]; at 1.2 µM -5% | [16]; at 3.7 µM 6% | [16]; at 11.0 µM 11% | [16]; at 33.0 µM 10% | [16]; at 100.0 µM 52%
active: [3]; at 1.2 µM 76% | [3]; at 3.7 µM 92% | [3]; at 11.0 µM 97% | [3]; at 33.0 µM 98% | [3]; at 100.0 µM 98% | [4]; at 1.2 µM 89% | [4]; at 3.7 µM 96% | [4]; at 11.0 µM 98% | [4]; at 33.0 µM 98% | [4]; at 100.0 µM 98% | [8]; [17] 96% | [8]; [18] 98% | [8]; at 50.0 µM 96.7% | [12]; at 1.2 µM 95% | [12]; at 3.7 µM 98% | [12]; at 11.0 µM 99% | [12]; at 33.0 µM 99% | [12]; at 100.0 µM 99% | [13]; at 1.2 µM 83% | [13]; at 3.7 µM 94% | [13]; at 11.0 µM 97% | [13]; at 33.0 µM 98% | [13]; at 100.0 µM 98% | [14]; at 1.2 µM 93% | [14]; at 3.7 µM 96% | [14]; at 11.0 µM 98% | [14]; at 33.0 µM 98% | [14]; at 100.0 µM 98%
